# Test results from PubChem BioAssay (NCI).
# Where “and” joins values, the source holds several entries; their conditions need not be identical. Equal entries are not always repeated. Compounds without any hit were thinned out: in the full panel of roughly 83,000, 20% have a hit.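 Single-dose data. Exposure time 48 hours. Values below 10 considered active.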 Calls of active or inactive are those of the source.
# What was measured:
# Test in all cases: NCI-60 one-dose screen, 48 h (100 = growth as untreated, 0 = no growth, -100 = all killed)
# Conditions in all cases: 10 µM unless noted
# SR leukemia = tested on: SR leukemia
# RPMI-8226 leukemia = tested on: RPMI-8226 leukemia
# OVCAR-8 ovarian = tested on: OVCAR-8 ovarian
# OVCAR-5 ovarian = tested on: OVCAR-5 ovarian
# OVCAR-4 ovarian = tested on: OVCAR-4 ovarian
# SK-OV-3 ovarian = tested on: SK-OV-3 ovarian
# IGROV1 ovarian = tested on: IGROV1 ovarian
# OVCAR-3 ovarian = tested on: OVCAR-3 ovarian
# HS 578T breast = tested on: HS 578T breast
# NCI/ADR-RES ovarian = tested on: NCI/ADR-RES ovarian
# T-47D breast = tested on: T-47D breast
# BT-549 breast = tested on: BT-549 breast
# MDA-MB-435 melanoma = tested on: MDA-MB-435 melanoma
# SW-620 colon = tested on: SW-620 colon
# MCF7 breast = tested on: MCF7 breast
# HCT-116 colon = tested on: HCT-116 colon
# HCC-2998 colon = tested on: HCC-2998 colon
# KM12 colon = tested on: KM12 colon
SMILES,growth (SR leukemia),growth (RPMI-8226 leukemia),growth (OVCAR-8 ovarian),growth (OVCAR-5 ovarian),growth (OVCAR-4 ovarian),growth (SK-OV-3 ovarian),growth (IGROV1 ovarian),growth (OVCAR-3 ovarian),growth (HS 578T breast),growth (NCI/ADR-RES ovarian),growth (T-47D breast),growth (BT-549 breast),growth (MDA-MB-435 melanoma),growth (SW-620 colon),growth (MCF7 breast),growth (HCT-116 colon),growth (HCC-2998 colon),growth (KM12 colon)
O=C1C=C(Nc2ccccc2)c2ncccc2C1=O,-28.2% (active),-40.7% (active),-92.7% (active),-90.3% (active),-95.2% (active),-91.1% (active),-66.7% (active),-74.6% (active),-8.31% (active),-24.8% (active),-48.3% (active),-94.4% (active),-95.3% (active),-70.6% (active),-52.2% (active),-87.9% (active),-89.1% (active),-67.3% (active)
C[C@@H]1O[C@@H](O[C@H]2[C@@H](OC(=O)[C@]34CCC(C)(C)C[C@H]3C3=CC[C@@H]5[C@@]6(C)C[C@H](O)[C@H](O[C@@H]7O[C@H](CO)[C@@H](O)[C@H](O)[C@H]7O)[C@@](C)(CO)[C@@H]6CC[C@@]5(C)[C@]3(C)C[C@H]4O)OC[C@@H](O)[C@@H]2O)[C@H](O)[C@H](O[C@@H]2OC[C@@H](O)[C@H](O[C@@H]3OC[C@](O)(CO)[C@H]3O[C@@H]3OC[C@@H](O)[C@H](O)[C@H]3O)[C@H]2O)[C@H]1O[C@@H]1OC[C@](O)(CO)[C@H]1O,67.5% (inactive),64% (inactive),98.8% (inactive),78.1% (inactive),42.5% (inactive),93.9% (inactive),86.4% (inactive),89.6% (inactive),97.9% (inactive),80.5% (inactive),49.8% (inactive),74.4% (inactive),52.1% (inactive),75.4% (inactive),68.9% (inactive),46.3% (inactive),-1.75% (active),66.5% (inactive)
Nc1ccccc1SC(CC(=O)c1ccccc1)c1ccc([N+](=O)[O-])cc1 (configuration not stated),13.4% (inactive) and 2.29% (active),-1.33% (active) and -0.234% (active),95.5% (inactive) and 95.8% (inactive),118% (inactive) and 114% (inactive),93.8% (inactive) and 87.8% (inactive),108% (inactive) and 95% (inactive),117% (inactive) and 76.1% (inactive),105% (inactive) and 63.8% (inactive),103% (inactive) and 105% (inactive),98.2% (inactive) and 91.9% (inactive),93.5% (inactive) and 78.4% (inactive),83.6% (inactive) and 86.4% (inactive),101% (inactive) and 87.2% (inactive),51.9% (inactive) and 45.8% (inactive),33% (inactive) and 21.6% (inactive),-87.1% (active) and -80.5% (active),101% (inactive),79.1% (inactive) and 31.5% (inactive)
Cn1cc(-c2csc(-c3c[nH]c4ccc(F)cc34)n2)c2cnccc21,-36% (active),-35.5% (active),-1.04% (active),-12.5% (active),10.9% (inactive),103% (inactive),-37.1% (active),-73.2% (active),-38.1% (active),11.5% (inactive),-65% (active),76.6% (inactive),-90.5% (active),-86.7% (active),-25.1% (active),-89.9% (active),-54.9% (active),-11.8% (active)
NNCCc1ccccc1,106% (inactive) and 104% (inactive),95.3% (inactive) and 110% (inactive),116% (inactive) and 96.7% (inactive),93.1% (inactive),101% (inactive) and 96.9% (inactive),108% (inactive) and 94.9% (inactive),97.2% (inactive),122% (inactive) and 100% (inactive),116% (inactive) and 94.1% (inactive),104% (inactive) and 91.4% (inactive),106% (inactive) and 95.2% (inactive),103% (inactive) and 107% (inactive),109% (inactive) and 97.2% (inactive),106% (inactive) and 94.6% (inactive),98.5% (inactive) and 86.6% (inactive),103% (inactive) and 93.5% (inactive),110% (inactive) and 98.5% (inactive),111% (inactive) and 99.5% (inactive)
CCOC(=O)CCCn1c(-c2ccccc2)cc(-c2ccccc2)c(C#N)c1=O,63.7% (inactive),87.2% (inactive),85.6% (inactive),99.5% (inactive),94.8% (inactive),100% (inactive),77.2% (inactive),103% (inactive),67.8% (inactive),72% (inactive),93.6% (inactive),93.9% (inactive),50% (inactive),88.3% (inactive),89.6% (inactive),75.5% (inactive),98.2% (inactive),83.4% (inactive)
COc1cc2c(cc1OCCCOC1=C=C=C(c3ccc4c(c3)c3cc(-c5ccc(OCCCOc6cc7c(cc6OC)C(=O)N6CCC[C@H]6C=N7)cc5)ccc3n4S(=O)(=O)c3ccc(C)cc3)C=C1)N=C[C@@H]1CCCN1C2=O,-74% (active),17.9% (inactive),23.9% (inactive),113% (inactive),58.2% (inactive),93.7% (inactive),14% (inactive),0.652% (active),2.22% (active),94% (inactive),37.1% (inactive),277% (inactive),44.5% (inactive),6.31% (active),23% (inactive),136% (inactive) and 11.4% (inactive),-43.2% (active),42.1% (inactive)
COc1ccccc1/C=C1\COc2ccc(O)cc2C1=O,11.5% (inactive),4.74% (active),49.4% (inactive),103% (inactive),81.2% (inactive),99.1% (inactive),84.7% (inactive),76.2% (inactive),83.5% (inactive),38.1% (inactive),82.8% (inactive),76.2% (inactive),14.9% (inactive),9.45% (active),12.8% (inactive),42% (inactive),113% (inactive),16.6% (inactive)
O=c1ccc2nc(-c3ccccn3)nn(-c3ccccc3)c-2c1,5.21% (active),50.3% (inactive),87.1% (inactive),109% (inactive),81.8% (inactive),84.9% (inactive),87.9% (inactive),-21.9% (active),93.9% (inactive),98% (inactive),-28.4% (active),86.6% (inactive),90.7% (inactive),-61.8% (active),-56% (active),48.7% (inactive),98.8% (inactive),98.4% (inactive)
C=C(C)[C@@H]1CC[C@]2(C(=O)N3CCN(C)CC3)CC[C@]3(C)[C@H](CC[C@@H]4[C@@]5(C)CC(CCCNC(C)=O)(CCCNC(C)=O)[C@H](OC(C)=O)C(C)(C)[C@@H]5CC[C@]43C)[C@@H]12,76.2% (inactive),75.5% (inactive),106% (inactive),102% (inactive),111% (inactive),102% (inactive),102% (inactive),104% (inactive),96.6% (inactive),98.7% (inactive),89.9% (inactive),104% (inactive),94.4% (inactive),99.2% (inactive),89.1% (inactive),90.7% (inactive),106% (inactive),107% (inactive)
O=C1C=CC(=O)N1c1ccc2ccccc2c1,40.7% (inactive) and 63.4% (inactive),105% (inactive) and 81.3% (inactive),103% (inactive) and 101% (inactive),96.6% (inactive) and 97.9% (inactive),93.7% (inactive),107% (inactive) and 99.7% (inactive),101% (inactive) and 105% (inactive),69.7% (inactive) and 93.9% (inactive),93.6% (inactive) and 103% (inactive),99.7% (inactive) and 104% (inactive),88.7% (inactive) and 88.6% (inactive),114% (inactive) and 103% (inactive),120% (inactive) and 95.4% (inactive),19.4% (inactive) and -15.2% (active),95.4% (inactive) and 106% (inactive),44.9% (inactive) and 54.9% (inactive),100% (inactive) and 106% (inactive),103% (inactive) and 104% (inactive)
Cc1cc(N2CCN(CC(=O)Nc3ccc4c(ccn4Cc4ccccc4)c3)CC2)nc(N2CCCCCC2)n1,29.2% (inactive),41.5% (inactive),31.6% (inactive),75.6% (inactive),51.8% (inactive),48.2% (inactive),42.3% (inactive),62.8% (inactive),62.8% (inactive),39.6% (inactive),42.7% (inactive),65.1% (inactive),60.7% (inactive),56.8% (inactive),20.5% (inactive),38.8% (inactive),64.5% (inactive),37.6% (inactive)
Nc1nc(Nc2cccnc2)sc1C(=O)c1ccccc1F,19.1% (inactive),17.7% (inactive),31.8% (inactive),26.2% (inactive),80.7% (inactive),85.9% (inactive),21.3% (inactive),9.96% (active),58.1% (inactive),48.3% (inactive),33% (inactive),12.2% (inactive),39.2% (inactive),34.5% (inactive),9.37% (active),3.8% (active),69.5% (inactive),5.5% (active)
Cc1ccc(-c2nc3nc(-c4ccccc4)nc(N4CCCNCC4)c3o2)cc1,-49.7% (active),-55% (active),-48.4% (active),-32.4% (active),-52.3% (active),79.9% (inactive),-73.8% (active),-81.7% (active),-18.1% (active),-29.8% (active),-45% (active),18% (inactive),-83.1% (active),-57.5% (active),-78.4% (active),-71.4% (active),-74.9% (active),-92.3% (active)
